These sequences were tested on THRa:RXRa (NR concentration 90 nM, RXRa partner concentration 90 nM) (assay: PBM binding z-score (relative to random genomic background probes); higher = stronger binding; sequences stand for … in GC…GCGATTGACAGCGTAGAATGAAGG).
Outline: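 Antibodies against each partner of ligand-free nuclear receptor dimers (one per run) detected binding on custom Agilent 4×180K protein-binding microarrays after 1 h incubation. The double-stranded probes had 34-nt variable regions carrying direct-repeat seeds, single-nucleotide variants, half-site ablations and random human genomic background sequences. Binding z-scores, from regression-normalized fluorescence, use the random background probes as reference.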

Sequence | PBM binding z-score
ACTCGGAGTACAAAGGTCAGAGCTACGCCAGTGA | 2.64
GCTCGCAGGACAAGGTCAGAGCTTTGTCCGTAGA | 2.5
ATCGAAAGGTCGAAGGTGAGTATCCCCACCCGAA | 2.36
GTACCAAGGTGAATAGGTCGTTGAGGAGTAGGCG | 1.76
CCTACTGGGCCAAAAAGGTCATTGGTGCCGATAA | 3.13
ACTATTAGTTGAGACGAGGGGAACCGATAGGTTG | 1.13
TCAGACAGGTGAAGGTAACTTAGGTACGCAGTCG | 1.86
GCCAGCAGGCCATTTGGGTCACTCAATGACGGGC | 1.8
GCTATTAGTTGAAAGGGCAACTGAATGATTCTCG | 0.832
TAGCCTAGGTCAAATCGGGCCAGTATACGCTATA | 4.59
CAAACTAGGTCATCGGAAGGTCAAAGTCCGCATG | 4.2
GGAACTAGGGCATTCGAGTTGATAGCATGGCGAT | 2.13
TCTTGAAGATCAACAGGAGGTTAAGAAAGATCGA | 0.975
ACAGACAGGTGAGTGAAGGTATCTCAGCTGGACG | -0.00206
CAAACTAGGTCAAGCTCAAAGTCGGTTTGTGCCA | 3.2
AATACAGGGTCATCGTAGCCCAGAGTACGCACAG | 3.69
CCTGCTAGGTCATGGTAAGCTAATCTACAGTATG | 2.98
GCTAGCAGGCCATTTGGGTCACTCAGTGACGGGC | 1.9
TCAGACAGGTGAAGATAACTCAGGTACGCAGTCG | 0.737
CCAGACAGGTGAGAAGGTAACTTAGCCTCGATTA | 0.524

Sequence | PBM binding z-score
TAGCCTAGGTCATGCGGTCCAGTATAGTGTCGGC | 3
ACTAGTTGGTCAGCGGAGGTCACACACAATTCGG | 4.32
TGAATGAGGTTAAAGATCACGGAACGTGGCGTCG | 2.72
TATACAGGGTCAAAGGCCAGGGTACGAATGTCGA | 3.73
CCTTACGGGACACGAGGTTATAGCACGACGAGCG | 1.77
CTACCAAGGTGAACAAGGTCGTTGAATACTATTC | 3.25
CCGACTGGGACAAGGTTACCATAACGCACAGCCA | 1.61
CCTAGTTGGTCAAGTTCACACACGCTATAGGTAC | 2.12
ATTAGCAGGCCAAGTTTGGGTCACTCAAACAAAG | 2.69
GATACAGGGTCACGGCCAGAGTACGCGTATTGAT | 4.17
GCTAGCAGGCCATTTGGGTCGCTCAATGACGGGC | -0.00184
TCTAGCAGGCCAGAGGCTCACTCAAGAGGTACGG | -0.767
ATCGAAAGGTCGAAGCTGAGTATACCCACCCGAA | 1.73
CATTCAGGGTCAGCTAGGCCAGAGTAGGGACGGC | 3.44
TTTGCTAGGTCAGTTGGTCAGCTAACGAGCTGCC | 1.42
ACAGACAGGTGCTGAAGGTAACTCAGGCTATCAT | 0.3
AGAAGGAGGTTAAGATCAGGGAAACAGAATACAT | 1.94
AGAATGAGGTTAAGATCAGGCAAACAGAATACAT | 2.86
CCTACTGGGCCAACGTCATTGATCAGTCAAAGCA | -0.204
GCTAGCAGGCCGTTTGGGTCACTCAATGACGGGC | 1.61
